According to PubChem BioAssay AID1347165 (National Center for Advancing Translational Sciences (NCATS), 2019):
In all, about 220,000 compounds went through this assay and about 5,700 (2.6%) were called active. About 18% were inconclusive and are not listed. Only a selection was taken, and actives are over-represented in it overall. A number with no mark means an inactive call. The call rests on the fitted dose curve; in most records, active means well fitted inhibition curve with a large enough effect; inconclusive means small, poorly fitted or top-dose-only effect; inactive means no such curve, though single readings can be large or run the other way.

biological target: Lysine-specific demethylase 5B (Homo sapiens) (UniProt Q9UGL1); assay: Primary screen for KDM5B Histone Demethylases FDH-coupled qHTS; conditions: FDH-coupled NADH fluorescence (FDH is formaldehyde dehydrogenase); series mostly up to 57.7 µM; activity change, negative = inhibition: at the top concentration; further: nearly all actives have a fitted effect of over 70% in size; on activity change, negative = inhibition: 0% is about no effect
Summary of the method: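 KDM5BΔAP (200 nM final) in 50 mM HEPES pH 7.5, 0.01% Tween-20 was preincubated 10 min at RT with compound over a concentration range. Substrate mix (H3K4me3 12.5 µM, α-KG 25 µM, Fe²⁺, ascorbate, NAD⁺, FDH) was added, and NADH fluorescence change over 30 min gave dose-response curves.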
Potency means the concentration at half of the fitted maximal effect.

Chain of Lysine-specific demethylase 5B (Homo sapiens) (Q9UGL1 whole entry, looked up): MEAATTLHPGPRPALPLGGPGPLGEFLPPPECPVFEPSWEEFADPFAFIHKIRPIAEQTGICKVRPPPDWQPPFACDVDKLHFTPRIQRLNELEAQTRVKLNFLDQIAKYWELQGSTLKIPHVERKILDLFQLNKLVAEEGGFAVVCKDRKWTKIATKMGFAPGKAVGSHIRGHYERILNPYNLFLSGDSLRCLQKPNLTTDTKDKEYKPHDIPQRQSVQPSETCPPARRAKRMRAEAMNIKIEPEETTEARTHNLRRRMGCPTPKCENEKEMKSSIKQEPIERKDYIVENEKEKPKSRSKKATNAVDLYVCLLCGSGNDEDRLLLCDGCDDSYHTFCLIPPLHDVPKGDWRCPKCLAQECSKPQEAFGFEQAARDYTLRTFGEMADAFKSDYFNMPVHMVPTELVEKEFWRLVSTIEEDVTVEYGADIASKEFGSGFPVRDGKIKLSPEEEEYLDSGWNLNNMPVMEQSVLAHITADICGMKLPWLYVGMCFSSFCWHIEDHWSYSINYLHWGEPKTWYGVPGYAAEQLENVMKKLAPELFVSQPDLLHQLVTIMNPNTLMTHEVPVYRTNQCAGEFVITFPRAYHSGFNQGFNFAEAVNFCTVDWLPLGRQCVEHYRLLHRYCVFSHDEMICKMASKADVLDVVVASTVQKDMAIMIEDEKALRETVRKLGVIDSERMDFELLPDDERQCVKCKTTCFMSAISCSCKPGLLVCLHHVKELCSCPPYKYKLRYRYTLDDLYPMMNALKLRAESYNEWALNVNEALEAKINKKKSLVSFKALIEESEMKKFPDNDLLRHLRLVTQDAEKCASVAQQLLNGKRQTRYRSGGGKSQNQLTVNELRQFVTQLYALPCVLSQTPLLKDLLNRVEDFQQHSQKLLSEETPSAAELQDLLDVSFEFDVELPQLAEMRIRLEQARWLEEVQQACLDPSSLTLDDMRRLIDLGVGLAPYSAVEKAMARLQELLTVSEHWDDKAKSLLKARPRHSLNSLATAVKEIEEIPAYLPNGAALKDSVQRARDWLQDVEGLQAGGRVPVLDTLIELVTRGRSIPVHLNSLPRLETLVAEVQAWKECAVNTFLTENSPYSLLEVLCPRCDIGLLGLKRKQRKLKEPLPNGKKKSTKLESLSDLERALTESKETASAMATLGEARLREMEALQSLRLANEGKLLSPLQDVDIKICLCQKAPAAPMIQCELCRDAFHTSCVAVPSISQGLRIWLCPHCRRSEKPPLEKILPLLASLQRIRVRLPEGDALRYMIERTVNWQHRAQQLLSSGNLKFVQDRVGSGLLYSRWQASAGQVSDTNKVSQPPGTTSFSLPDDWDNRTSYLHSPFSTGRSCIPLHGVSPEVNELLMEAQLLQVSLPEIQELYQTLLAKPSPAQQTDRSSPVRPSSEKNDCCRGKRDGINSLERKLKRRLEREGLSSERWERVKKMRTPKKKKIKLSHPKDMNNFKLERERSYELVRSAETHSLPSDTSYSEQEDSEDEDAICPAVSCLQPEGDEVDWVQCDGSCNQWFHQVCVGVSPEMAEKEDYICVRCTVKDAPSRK

| Compound | activity change, negative = inhibition | Potency |
| --- | --- | --- |
| N[C@@H]1CC[C@H](C(=O)N2CCN(CCCOc3ccc(F)cc3)CC2)C1 | -4.43% |  |
| CCN(CC)c1nc2ccccc2nc1C(=O)Nc1ccc(C)cc1C | 8.4% |  |
| CC(NC(=O)CNC(=O)c1ccc(N2CCCC2=O)cc1)c1ccccc1Br (configuration not stated) | -11.8% |  |
| C=CCOc1cccc(NC(=O)c2ccccc2Cl)c1 | 17.9% |  |
| Cc1ccc(-c2ccc3nnc(CNC(=O)c4cccnc4)n3n2)cc1C |  | 31.6 µM (active) |
| CCOc1ccc(-c2nc(Cn3nnc(C(=O)NCc4ccc(Cl)cc4)c3N)c(C)o2)cc1OC | 8.05% |  |
| CCOc1ccccc1NC(=O)c1cnc2ccccc2n1 | 4.75% |  |
| CN(C)c1cccc(-c2cnc(Nc3ccc(N4CCOCC4)cc3)c3c2CCO3)c1 |  | 35.5 µM (active) |
| Cc1cccc(NC(CNS(=O)(=O)c2ccccc2)c2ccccc2)c1 (configuration not stated) | -32.1% |  |
| Cc1cc(OCC(=O)N2CCN(c3ncccn3)CC2)ccc1Cl | -13.2% |  |
| Cn1cc(C#N)cc1-c1nc(COc2ccccc2)nn1CC(F)(F)F | -14.2% |  |
| Cc1ccc(CNC(=O)c2cc(=O)c3ccc(C)c(C)c3o2)cc1 | 13.1% |  |
| N#CCc1ccc(OCC(O)Cn2cnc3ccc(Cl)cc3c2=O)cc1 (configuration not stated) | 4.38% |  |
| COCCOc1ncccc1-c1noc([C@@H]2CCCN2CC(C)(C)C)n1 | -25.1% [at 86.2 µM] |  |
| Cc1ccc(C(=O)c2ccccc2C(=O)OCc2c(Cl)cccc2Cl)cc1 | -9.31% |  |
| O=C(Nc1ccccc1F)c1ccc2c(c1)n(Cc1ccccc1)c(=O)c1ccnn12 |  | 31.6 µM (active) |
| COc1ccc2c(c1)OCC(C(=O)NCc1cc3cc(OC)ccc3[nH]1)C2 (configuration not stated) |  | 25.1 µM (active) |
| COc1ccc(-c2noc(CCC(=O)Nc3ccn(C)n3)n2)cc1 | -1.76% |  |
| Cc1nc(CCNS(=O)(=O)c2cccnc2)no1 | -10.3% |  |
| COc1ccc(-c2noc3ncnc(N4CCC(C(=O)NCCN5CCCCC5)CC4)c23)cc1 | 14.7% |  |
| CCCCN(CCCC)c1cccc(-c2cccc(N(CCCC)CCCC)c2)c1 | -27.3% |  |
| Cc1cc(=O)oc2cc(OCC(=O)NCC(C)(c3ccccc3)c3ccccc3)ccc12 | -25% |  |

| Compound | activity change, negative = inhibition | Potency |
| --- | --- | --- |
| CCc1ccc(-n2nc(C)c3c(C(F)(F)F)cc(OCC(=O)NC(C)C)nc32)cc1 | 2.73% |  |
| CCCOc1ccc2ccccc2c1CN(C)C(=O)c1n[nH]c(=O)c2ccccc12 | 21.4% |  |
| CCCN1C(=O)NC(CC(=O)N2CCC(O)(c3ccc(C)cn3)CC2)C1=O (configuration not stated) | -7.99% |  |
| C=CCCC(CN1CCCC1)Oc1cncc(C(=O)N2CCCC2)n1 (configuration not stated) |  | 8.91 µM (active) |
| Cn1cc([C@@H](NC(=O)CCc2cn3ccccc3n2)C2CC(O)C2)cn1 (some centres not stated) |  | 31.6 µM (active) |
| O=C1c2cnc(-c3ccc(O)c(F)c3)nc2OCCN1Cc1ccccc1 |  | 20 µM (active) |
| S=C(NCCc1ccc(Cl)cc1)Nc1ccc(Oc2ccccc2)cc1 | 3.85% |  |
| COc1ccccc1C(=O)Nc1ccnn1C1CCN(Cc2cnn(C)c2)CC1 | 9.36% |  |
| CC1(C)C2CCC1(CS(=O)(=O)NCCc1c[nH]c3ccccc13)C(=O)C2 (configuration not stated) | -1.56% |  |
| Cc1noc(C)c1-c1nccc2c(=O)cc(N3CCOCC3)oc12 |  | 39.8 µM (active) |
| CCOc1ccc(C(=O)Nc2ccc3oc(C)nc3c2)cc1OCC | -8.51% |  |
| CN1[C@@H](CCC(=O)N2CCN(c3ccccn3)CC2)CNC(=O)[C@@H]2[C@H]1CCN2Cc1csnn1 |  | 28.2 µM (active) |
| C=CCn1c(SCc2coc(-c3cccc(Cl)c3)n2)nnc1C1CCS(=O)(=O)C1 (configuration not stated) | -12.8% |  |
| O=C(c1ccoc1)N1CCCN(C(=O)C2COc3ccccc3C2)CC1 (configuration not stated) | -12.2% |  |
| CCOc1ccc(NC(=O)CSc2nc3c(c(=O)[nH]2)CN(Cc2ccc(Cl)cc2)CC3)cc1 | -4.81% |  |
| O=C(c1ccc(F)cc1)N1CCN(c2cc(-c3ccc(F)cc3)[nH]n2)CC1 | -11.3% |  |
| COc1ccc2[nH]c(C(=O)N[C@@H]3CN(S(C)(=O)=O)C[C@H]3CN(C)C)cc2c1 |  | 28.2 µM (active) |
| O=C(CSc1ncc(CO)n1Cc1ccc(F)cc1)NCc1ccc2c(c1)OCO2 | 13.1% |  |
| N#Cc1cccc(Oc2cccc3cccnc23)c1C#N | -19.6% |  |
| CCOC(=O)C(O)(c1ccc(N(CC)C(=O)Nc2ccc(Cl)cc2)cc1)C(F)(F)F (configuration not stated) | -0.426% |  |
| CCCn1c(CN2CCCCC2)nc2cc(NC(=O)c3cc(OC)c(OC)c(OC)c3)ccc21 | 5.88% |  |
| Cc1ccccc1C(=O)NCc1nc(-c2ccc(Cl)cc2)no1 | -0.56% |  |

| Compound | activity change, negative = inhibition | Potency |
| --- | --- | --- |
| COc1ccc(-n2cnc3cc(C(=O)NC4CCCC4)ccc32)cc1 | -23.1% |  |
| O=C(O)c1cc(Br)c(Cl)[nH]1 | -0.612% |  |
| COc1ccc(-c2onc(C)c2C(=O)NCc2ccc3c(c2)OCO3)cc1 | -8.26% |  |
| CCc1noc(-c2cccn3c(CNC(=O)c4cccc(Cl)c4)nnc23)n1 |  | 31.6 µM (active) |
| Cc1ccc(CN2CCNC(=O)C2CC(=O)NC2(CO)CCCC2)cc1 (configuration not stated) | -28.9% |  |
| O=S(=O)(c1ccc(Cl)cc1)c1nc(-c2ccco2)oc1N1CCCCC1 | -11.1% |  |
| COc1ccccc1C(=O)N1CCc2c(nc3cc(-c4ccccc4Cl)[nH]n3c2=O)C1 |  | 22.4 µM (active) |
| O=C(c1ccc2[nH]ccc2c1)N1CCN(S(=O)(=O)c2cccc3nonc23)CC1 | -8.8% |  |
| O=C(CSc1ncnc2c1cnn2-c1ccccc1)NC(=O)NC1CCCC1 | 14.8% |  |
| COc1ccc(-c2ncc3c(n2)OCCN(CC2CC2)C3=O)cc1 |  | 35.5 µM (active) |
| O=C(O)CC1C(=O)NCCN1Cc1ccc(Cl)c(F)c1 (configuration not stated) | -18.6% |  |
| C[S+](=O)([O-])c1cccc(-c2ncc3c(n2)OCCN(Cc2ccc(F)cc2F)C3=O)c1 | 14% |  |
| Cc1ccc(-c2csc3c2NC(=O)CC3c2ccc(C)cc2)cc1 (configuration not stated) | -12.4% |  |
| CC1(C)CC(=O)C/C(=N/NC(=O)c2ccccc2Br)C1 | 12.7% |  |
| CC(=O)c1c(SCC(=O)Nc2ccc(F)cc2F)nc(=O)[nH]c1C | -2.3% |  |
| CN(C)C[C@@H]1CN(c2ncccn2)C[C@H]1NC(=O)c1cc(Cl)ccc1F |  | 31.6 µM (active) |
| C/C(=N/NC(=S)NCc1ccccc1)c1cccc(C(F)(F)F)c1 | -5.68% |  |
| Fc1ccccc1CN1CCNc2cc(Nc3cccnc3)ncc2C1 | -4.83% [at 86.2 µM] |  |
| O=C(c1cccnc1)N1CCC2(CCCN(C3CCOCC3)C2=O)C1 (configuration not stated) | 10.8% |  |
| NC(=O)c1ccc(NC(=O)CCc2ncc(-c3ccc(F)cc3)o2)cc1 | -4.37% |  |
| Cc1ccccc1C(=O)N1CCN(c2ccc([N+](=O)[O-])c(-n3nc(C)c4ccccc4c3=O)c2)CC1 | 8.7% |  |
| COc1cccc(C(=O)N2CCC(C(NC(=O)c3ccccc3C)C(=O)NCC(C)C)CC2)c1 (configuration not stated) | 4.74% |  |

| Compound | activity change, negative = inhibition | Potency |
| --- | --- | --- |
| N#Cc1ccc(O[C@@H]2COCC[C@H]2NC(=O)CCCn2cccn2)cc1 | -3.46% |  |
| O=C(NCC1Cn2cccc2CN1Cc1ccccc1)c1ccco1 (configuration not stated) |  | 28.2 µM (active) |
| O=c1oc2ccc(F)cc2cc1S(=O)(=O)N1CCCCCC1 | 8.94% |  |
| O=C(CCNC(=O)c1cnccn1)Nc1ccccc1Cc1ccccc1 | 6.99% |  |
| CCn1ccc2cc(S(=O)(=O)N3CCC(C(=O)NCC4CCCO4)CC3)ccc21 (configuration not stated) | 24.8% |  |
| O=C(N[C@H]1CCOC[C@H]1C1CCOCC1)c1cccc2nccnc12 | -6.52% |  |
| COc1cccc(NC(=O)C2(C#N)CCCC2)c1 | 12.7% |  |
| COCCCNS(=O)(=O)c1cccc(S(=O)(=O)c2cccc(S(=O)(=O)NCCCOC)c2)c1 | 0.814% |  |
| CC(c1nc2ccccc2s1)N(C)C(=O)c1cccc(S(=O)(=O)Nc2ccc(Cl)cc2)c1 (configuration not stated) | 5.35% |  |
| CCCn1nc(C(=O)NCc2ccc(OC)cc2)c2ccccc2c1=O | 7.93% |  |
| O=C(c1ccccc1F)N1CCN(C(=O)c2c[nH]c3ccccc23)CC1 | 10.4% |  |
| Cc1nc(N(C)C)ncc1C(=O)N[C@@H]1CCOC[C@H]1Oc1ccccn1 |  | 25.1 µM (active) |
| COc1ccc(OC2CCN(C(C)=O)CC2)c(C(=O)NCc2snnc2C)c1 | 5.6% |  |
| Cc1nc(-c2cn(C3CCCN(C(=O)c4cc(F)ccc4F)C3)nn2)no1 (configuration not stated) | 18.6% |  |
| COc1ccccc1C(=O)N1CCC(n2cnnc2C2CC2)CC1 | -11.8% |  |
| CCn1nc(C(=O)Nc2ccc(I)cc2C)c2ccccc2c1=O | 7.2% |  |
| O=C(Cn1ccn2nc(-c3ccc(F)cc3)c(CO)c2c1=O)NC1CCCC1 | -16.7% |  |
| COc1ccc(OC)c(NC(=O)Cn2ccc3ccc(Cl)cc32)c1 | 9.43% |  |
| Cc1ccc(C(=O)N2CCC3(CC2)CC(=O)c2ccccc2O3)cc1 |  | 25.1 µM (active) |
| O=c1cc(N2CCOCC2)oc2c(Nc3cccc(Cl)c3)nccc12 | -13.9% [at 86.2 µM] |  |
| Cc1cn2nc(C(=O)NCC(C)c3ccccc3)cc2c(N2CCCC2)n1 (configuration not stated) | -1660% |  |
| CCOc1ccccc1C(=O)N[C@@H]1CN(c2ncccn2)C[C@H]1CO |  | 22.4 µM (active) |

| Compound | activity change, negative = inhibition | Potency |
| --- | --- | --- |
| CCCCCCCCNS(=O)(=O)/C=C/c1cc(C)ccc1CNC(=O)OC(C)(C)C | -5.34% |  |
| CCOC(=O)N1CCN(Cc2cc(=O)oc3ccc(C)cc23)CC1 | -1.64% |  |
| CCN(CC)Cc1cnc2c(C(=O)NCc3ccsc3)cnn2c1 | -24.5% |  |
| Cc1ccc2[nH]c(=O)c(CCC(=O)NCc3ccncc3)cc2c1 |  | 25.1 µM (active) |
| Cc1cn2nc(C(=O)Nc3ccc(F)cc3C)cc2c(N(C)Cc2ccccc2)n1 |  | 20 µM (active) |
| Cc1ccnc(N2CC[C@@H]3[C@@H](CCC(=O)N3CCc3ccccn3)C2)n1 |  | 22.4 µM (active) |
| CCn1ccnc1CN(C)C1CCCN(CCc2ccccc2)C1 (configuration not stated) | -0.558% |  |
| COCCC(=O)NCC1Cn2cccc2C(=O)N1Cc1ccccc1 (configuration not stated) | -21.7% |  |
| O=C(COc1ccccc1)N1CC2(C1)CN(Cc1ccc(Cl)cc1)C(=O)O2 | -3.94% [at 86.2 µM] |  |
| COc1ccc(C(C)=O)cc1CSCc1coc(-c2ccc(C)cc2)n1 | -2.24% |  |
| Cn1ncc2c(Nc3cccc4c3CCCC4)ncnc21 | -4.66% |  |
| CC/C(=N/N=C(/CC)c1ccccc1)c1ccccc1 | 23.2% |  |
| Cc1cc(C)cc(C(=O)NC2CCN(c3cnn(C)c(=O)c3)CC2)c1 | -4.03% |  |
| O=C(COc1ccc2c(=O)c(-c3ccccc3)coc2c1)N1CCN(c2ccccn2)CC1 | -1.74% |  |
| O=C(NC1CCN(c2cc(-c3ccc(Cl)cc3)[nH]n2)C1)c1c[nH]c2ccccc12 (configuration not stated) |  | 11.2 µM (active) |
| CCOC(=O)CN(CCOC)C(=O)CCCc1ccccc1 | 15% |  |
| Cc1cc(Br)ccc1NC(=O)CN(C)Cc1ncc(-c2ccc(F)cc2)o1 | -15.3% |  |
| Cc1csc(SCc2cc(Cl)c3c(c2)OCCO3)n1 | 14.3% |  |
| CSc1ccc(CNC(=O)c2noc(-c3ccc(C)cc3)n2)cc1 | -6.66% |  |
